From PubChem BioAssay (NCI)
This is part of a sample that, as a whole, favours compounds with a hit. Of some 83,000 tested, about 20% had one in any assay.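 How to read the values: 0–100, growth inhibition (40 = 60% inhibited); 0, no net growth; -100 to 0, cell death (-40 = 40% of starting cells died; -100 = all dead).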 Values without a mark were called inactive. Active and inactive are the calls of the source. How the source made its calls: active means growth percent below 10; inactive means the rest.

system: DU-145 prostate; test: NCI-60 one-dose screen, 48 h (100 = growth as untreated, 0 = no growth, -100 = all killed); settings: 10 µM unless noted

| Compound | growth |
| --- | --- |
| [O-]/[N+](=C\c1ccccc1)CC1(O)CCCCC1 | 109% |
| CC(=O)O[C@H]1[C@H](CC#CC#CC[C@@H]2C[C@]3(C)[C@H]4CC=C5[C@H]6[C@@H](C)[C@H](C)CC[C@]6(C(=O)NCCCCCCCCN)CC[C@@]5(C)[C@]4(C)CC[C@H]3C(C)(C)[C@H]2OC(C)=O)C[C@]2(C)[C@H]3CC=C4[C@H]5[C@@H](C)[C@H](C)CC[C@]5(C(=O)NCCCCCCCCN)CC[C@@]4(C)[C@]3(C)CC[C@H]2C1(C)C | 110% |
| N#Cc1c(N)c(C(=O)c2ccc3c(c2)OCCO3)n2c1CCCC2 | 45.2% |
| Cc1c(O)c(=O)n(-c2ccccc2)n1C | 116% |
| COc1ccc2[nH]c(O)c(/C=c3/ccc4c(c3)N=C(c3ccc(C(F)(F)F)cc3)N=4)c2c1 | 86.6% |
| COc1ccc(/C=C/C(=O)c2ccc(NC(=O)CSc3nnc(-c4ccc(OC)cc4)n3-c3ccccc3)cc2)cc1 | 104% |
| N=C(N)c1ccc(-c2ccc(-c3cc(Cl)cc(Cl)c3)o2)nc1 | -91.9% (active) |
| CN(C)c1ccc(N2Cc3ccccc3OC3=C2C(=O)c2c(O)ccc(O)c2C3=O)cn1 | -97.3% (active) |
| COc1ccccc1/C=N\NC(=S)Nc1ccc(F)cc1 | 98.6% |
| FC(F)(F)C1=NNC(c2ccc3ccccc3c2)=NN1 | 104% |
| CCCC(CCC)NCC(O)c1cc(-c2ccc(C(F)(F)F)cc2)nc(C(F)(F)F)c1 (configuration not stated) | -26.2% (active) |
| CCOC(=O)c1c(NC(=O)c2ccccc2)sc2c(O)c(CN(CC)CC)ccc12 | -26.9% (active) |
